Reference: PubChem BioAssay AID1159554 (Broad Institute, 2015)
About 2,100 (2.2%) of roughly 94,000 compounds were called active. This is one part of a sample in which actives are shown more often than they occur. No stated cut-off is given here; in the data, active means activity change below about -80%; inconclusive means no clear call, values can overlap the other calls; inactive means above that.

Assay: P. falciparum Dd2 growth inhibitors, primary screen, SYBR Green fluorescence, single dose replicates (AID 1159554)
Details: 72 h, at 10 µM, hits give low values

Compound | activity change
CC(=O)N1Cc2cc(C(=O)NCc3cc(F)cc(F)c3)nc(-c3cccc(C4=CCCC4)c3)c2[C@@H]1CCO | -66.6% (inactive)
CO[C@H]1CN(C)C(=O)c2ccc(NC(C)=O)cc2OC[C@@H](C)NC[C@H]1C | 19.5% (inactive)
Cc1ccc(S(=O)(=O)Nc2ccc3c(c2)C(=O)N([C@H](C)CO)C[C@H](C)[C@H](CN(C)C(=O)Nc2ccc4c(c2)OCO4)OCCCC[C@@H](C)O3)cc1 | 4.19% (inactive)
C[C@@H]1CN([C@@H](C)CO)C(=O)c2cccc(NC(=O)Nc3ccc(F)cc3)c2O[C@@H]1CN(C)C(=O)Nc1ccccc1 | -36.1% (inactive)
C[C@@H]1CN([C@H](C)CO)S(=O)(=O)c2ccc(C#Cc3ccncc3)cc2O[C@@H]1CN(C)S(=O)(=O)c1ccc(F)cc1 | -83% (active)
CC(C)NC(=O)Nc1ccc2c(c1)C(=O)N([C@@H](C)CO)C[C@@H](C)[C@H](CN(C)Cc1ccc(Cl)c(Cl)c1)OCCCC[C@H](C)O2 | -77.6% (inactive)
CCCNC(=O)c1cc2c(c(-c3cccc(-c4ccc(F)cc4)c3)n1)[C@@H](CCO)N([S@](=O)C(C)(C)C)C2 | -18.8% (inactive)
Cc1ccc(S(=O)(=O)N(C)C[C@@H]2OCCCC[C@@H](C)Oc3ccc(NC(=O)Nc4ccc(C(F)(F)F)cc4)cc3C(=O)N([C@@H](C)CO)C[C@@H]2C)cc1 | -86.1% (active)
C[C@@H]1CCCCO[C@H](CN(C)C(=O)Nc2cccc3ccccc23)[C@H](C)CN([C@@H](C)CO)C(=O)c2cc(NC(=O)CCCN(C)C)ccc2O1 | 0.619% (inactive)
COc1ccc(NC(=O)Nc2ccc3c(c2)C(=O)N([C@H](C)CO)C[C@H](C)[C@@H](CN(C)C(=O)Nc2ccc(OC)cc2)OCCCC[C@H](C)O3)cc1 | -22.2% (inactive)
CNC[C@H]1OCCCC[C@@H](C)Oc2ccc(NC(=O)Nc3ccc(C(F)(F)F)cc3)cc2C(=O)N([C@H](C)CO)C[C@H]1C | -82.5% (active)
C[C@H]1CCCCO[C@H](CN(C)S(=O)(=O)c2ccc(F)cc2)[C@@H](C)CN([C@@H](C)CO)C(=O)c2cc(NS(=O)(=O)c3cn(C)cn3)ccc2O1 | 9.89% (inactive)
C[C@H](CO)N1C[C@H](C)[C@H](CN(C)Cc2ccc(Cl)c(Cl)c2)OCCCC[C@H](C)Oc2ccc(NC(=O)NC3CCCCC3)cc2C1=O | -14.4% (inactive)
CN(C)CC(=O)Nc1ccc2c(c1)[C@@H]1C[C@H](CC(=O)NCc3ccc(-c4ccccc4)cc3)O[C@@H](CO)[C@@H]1O2 | -1.93% (inactive)
COc1ccccc1S(=O)(=O)N1CC[C@@H]2[C@H](CO)Nc3ccc(-c4ccccc4F)cc3[C@@H]21 | -2.28% (inactive)
C[C@@H]1CN([C@@H](C)CO)S(=O)(=O)c2ccc(C#Cc3ccc(F)cc3)cc2O[C@H]1CN(C)S(C)(=O)=O | -67.9% (inactive)
COCC#Cc1ccc([C@@H]2[C@@H](CO)N3C(=O)CN(C(=O)C4CCCC4)C[C@@H]23)cc1 | -28.5% (inactive)
CC=Cc1ccc2n(c1=O)C[C@@H]1[C@@H](CO)[C@H](C(=O)NCC)[C@H]2N1CCC(F)(F)F (mixture of isomers) | 0.676% (inactive)
Cc1ccccc1S(=O)(=O)N1CC(=O)N2[C@H](CO)[C@H](c3ccc(C#CCN(C)C)cc3)[C@H]2C1 | -1.17% (inactive)
CO[C@@H]1CN(C)C(=O)c2ccc(NS(C)(=O)=O)cc2OC[C@@H](C)N(C(=O)CC2CC2)C[C@@H]1C | 16.2% (inactive)
O=C(NC[C@@H]1[C@H](c2ccccc2)[C@H](CO)N1CC1CCCC1)c1cccnc1 | -5.05% (inactive)

Compound | activity change
C[C@H]1CN([C@@H](C)CO)S(=O)(=O)c2ccc(C#Cc3ccccc3F)cc2O[C@@H]1CN(C)C(=O)c1ccc2c(c1)OCO2 | -86.6% (active)
COCC(=O)Nc1ccc2c(c1)C(=O)N(C)[C@H]1CC[C@@H](CC(=O)Nc3cn(C)nc3C)O[C@@H]1CO2 | -1.96% (inactive)
CO[C@@H]1CN(C)C(=O)c2cc(NC(=O)NC3CCCC3)ccc2OC[C@H](C)NC[C@H]1C | 14.4% (inactive)
C[C@@H]1CCCCO[C@H](CN(C)C(=O)Nc2ccccc2)[C@H](C)CN([C@H](C)CO)C(=O)c2cc(NC(=O)Nc3ccccc3)ccc2O1 | -88.7% (active)
C[C@@H]1CN([C@@H](C)CO)S(=O)(=O)c2ccc(/C=C/c3ccccc3)cc2O[C@H]1CN(C)Cc1cccnc1 | -90.5% (active)
CN1C(=O)c2cc(NC(=O)C3CCCC3)ccc2OC[C@H]2O[C@H](CC(=O)NCc3ccccc3F)CC[C@H]21 | -16.4% (inactive)
O=C(c1ccccn1)N1CC(=O)N2[C@H](CO)[C@H](c3ccc(C#CCc4ccccc4)cc3)[C@H]2C1 | -46.8% (inactive)
COc1ccc(NC(=O)Nc2ccc3c(c2)C(=O)N([C@H](C)CO)C[C@@H](C)[C@H](CN(C)C(=O)Nc2ccc(C(F)(F)F)cc2)OCCCC[C@@H](C)O3)cc1 | -69% (inactive)
COc1ccc2c3c([nH]c2c1)[C@@H](CO)N(C(C)=O)CC31CN(C(=O)Nc2ccc(F)cc2)C1 | -0.229% (inactive)
COc1ccc(S(=O)(=O)N2CCCCN3[C@H](C2)[C@H](c2ccc(C#CCC(C)C)cc2)[C@@H]3CO)cc1 | 2.68% (inactive)
CCC(=O)Nc1ccc2c(c1)C(=O)N(C)C[C@H](OC)[C@H](C)CN(Cc1ccccc1F)[C@H](C)CO2 | -27.5% (inactive)
C[C@@H]1CCCCO[C@H](CN(C)C(=O)CCC(F)(F)F)[C@H](C)CN([C@@H](C)CO)C(=O)c2cc(NC(=O)CCCCCC(=O)Nc3ccccc3N)ccc2O1 | -41% (inactive)
COc1ccccc1C#Cc1ccc([C@@H]2[C@H](CO)N3CCCCN(C(=O)C4CCCC4)C[C@@H]23)cc1 | -47.8% (inactive)
C[C@@H]1CN([C@@H](C)CO)C(=O)c2cccc(NS(=O)(=O)c3cccs3)c2O[C@H]1CN(C)Cc1ccncc1 | 28.4% (inactive)
O=C(C[C@@H]1C=C[C@H](NC(=O)Nc2ccccc2F)[C@@H](CO)O1)NCc1ccccc1 | -0.106% (inactive)
CN(C)CC#Cc1ccc([C@@H]2[C@H](CO)N3CCCCN(C(=O)Nc4ccc(F)cc4)C[C@@H]23)cc1 | -18.7% (inactive)
COc1ccc2c3c(n(C)c2c1)[C@H](CO)N(CC1CCCCC1)CC31CCN(Cc2nccs2)CC1 | -91% (active)
C[C@@H]1CN([C@@H](C)CO)C(=O)c2cc(NC(=O)Nc3cccc4ccccc34)ccc2O[C@@H](C)CCCCO[C@@H]1CN(C)S(=O)(=O)c1ccc(Cl)cc1 | -85.2% (active)
CCCNC(=O)N1[C@H](CO)[C@H]2c3ccccc3N(C(=O)Nc3cccc(Cl)c3)C[C@H]21 | 6.16% (inactive)
COc1ccc2c3c([nH]c2c1)[C@@H](CO)N(Cc1cccc(F)c1)CC31CN(CC2CC2)C1 | -82.5% (active)
